Measured values from the supplement of paper PMC9135407.
“And” between values parts separate entries of the source, which are not always exact repeats. Equal entries are not always repeated. Structures can show the parent of a compound that is named as a salt. About 620 (11%) of roughly 5,800 compounds showed activity. Only a selection was taken, and actives are over-represented in it overall. Unmarked numbers belong to inactive results.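 The calls were made as follows: active = score above a cut-off or among the top three wells of a plate; in these data no inactive exceeds 0.85.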

Test system: primary human hepatic stellate cells (donor 1)
Experiment: scaled lipid accumulation score (0 = DMSO-like, 1 = nortriptyline-like); higher = stronger HSC inactivation (lipid re-accumulation), active = hit call of the paper
Conditions: 48 h
[1] = library stock concentration: 3.33 mM
[2] = library stock concentration: 1 mM
[3] = library stock concentration: 10 mM
[4] = library stock concentration: 80 uM
[5] = library stock concentration: 400 uM
[6] = library stock concentration: 2 mM

SMILES: Cc1cncc2cccc(S(=O)(=O)N3CCCN(C(=O)CN)C[C@@H]3C)c12 [Rho Kinase Inhibitor IV]
- scaled lipid accumulation score [1]: ≤ 0

SMILES: C=CCN(C)CCCCCCOc1ccc(C(=O)c2ccc(Br)cc2)c(F)c1
- scaled lipid accumulation score [2]: 0.116

SMILES: CCCCC/C=C\C/C=C\CCCCCCCC(=O)OCC(COC(=O)CCCCCCCCCCCCCCC)OC(=O)CCCCCCC/C=C\CCCCCCCC (racemic) [1-Palmitoyl-2-oleoyl-3-linoleoyl-rac-glycerol]
- scaled lipid accumulation score [2]: 0.03

SMILES: OC1C[C@@H]2[C@@H](CC[C@@H](O)CCc3ccccc3)[C@H](O)C[C@@H]2O1 (stereo partly specified) [Latanoprost Lactol]
- scaled lipid accumulation score [2]: 0.027

SMILES: COc1cc2ncnc(Nc3cccc(Cl)c3)c2cc1OC [AG-1478 (Tyrphostin AG-1478)] [listing 1 of 2 here]
- scaled lipid accumulation score [1]: ≤ 0

SMILES: COc1cc2ncnc(Nc3ccc(Oc4ccccc4)cc3)c2cc1OC [Src Kinase Inhibitor I]
- scaled lipid accumulation score [1]: ≤ 0

SMILES: COc1cc2ncnc(Nc3ccc(Oc4ccccc4)cc3)c2cc1OC
- scaled lipid accumulation score [3]: 0.029

SMILES: COc1cc2ncnc(Nc3cccc(Cl)c3)c2cc1OC [AG-1478 (Tyrphostin AG-1478)] [listing 2 of 2 here]
- scaled lipid accumulation score [3]: 1.07 (active)

SMILES: COc1cc2ncnc(Nc3ccc(Cl)cc3Cl)c2cc1OC [Ste11 MAPKKK Activation Inhibitor]
- scaled lipid accumulation score [1]: ≤ 0

SMILES: COc1cc2ncnc(Nc3cccc(O)c3)c2cc1OC [WHI-P180, Hydrochloride]
- scaled lipid accumulation score [1]: ≤ 0

SMILES: COc1cc2ncnc(Nc3cccc(Cl)c3)c2cc1OC
- scaled lipid accumulation score [4]: ≤ -0.016
- scaled lipid accumulation score [5]: ≤ -0.016
- scaled lipid accumulation score [6]: ≤ -0.016
- scaled lipid accumulation score [1]: ≤ 0
- scaled lipid accumulation score [3]: 0.749
- scaled lipid accumulation score (library stock concentration: 14.2 mM): 0.452

SMILES: COc1cc2ncnc(Nc3cccc(Cl)c3)c2cc1OC [Tyrphostin AG 1478]
- scaled lipid accumulation score [3]: 0.882 (active)

SMILES: CCCCCCCCCCCCCCCCOC[C@H](COP(=O)([O-])OCC[N+](C)(C)C)SC(C)=O [2-thio-PAF]
- scaled lipid accumulation score [2]: ≤ 0

SMILES: CN1C(=O)C(c2c[nH]c3ccccc23)=C(c2c[nH]c3ccccc23)C1=O [Bisindolylmaleimide V]
- scaled lipid accumulation score [2]: ≤ 0
- scaled lipid accumulation score [1]: ≤ 0

SMILES: C[C@H]1[C@H](C)CC[C@]2(C(=O)O[C@@H]3O[C@H](CO[C@@H]4O[C@H](CO)[C@@H](O[C@@H]5O[C@H](C)[C@H](O)[C@@H](O)[C@H]5O)[C@H](O)[C@H]4O)[C@@H](O)[C@H](O)[C@H]3O)CC[C@]3(C)C(=CC[C@@H]4[C@@]5(C)C[C@@H](O)[C@H](O)[C@@](C)(CO)[C@@H]5CC[C@]43C)[C@H]12 [Asiaticoside]
- scaled lipid accumulation score: ≤ 0

SMILES: Cn1c(Nc2ccc(C(F)(F)F)cc2)nc2cc(Oc3ccnc(-c4ncc(C(F)(F)F)[nH]4)c3)ccc21
- scaled lipid accumulation score [4]: ≤ -0.001
- scaled lipid accumulation score [5]: ≤ -0.003
- scaled lipid accumulation score [6]: 0.037
- scaled lipid accumulation score [1]: 0.031
- scaled lipid accumulation score [3]: 0.077 and 0.031

SMILES: O=C1Cc2c([nH]c3ccc(Br)cc23)-c2ncccc2N1 [1-Azakenpaullone]
- scaled lipid accumulation score [1]: 0.405
- scaled lipid accumulation score [3]: 0.808

SMILES: CCCCCCCCCCCCCCCCOCC(COP(=O)([O-])OCC[N+](C)(C)C)OC (stereo unspecified) [1-Hexadecyl-2-methylglycero-3 PC]
- scaled lipid accumulation score [2]: 0.043

SMILES: COc1cc(C[C@@H](CO)[C@H](CO)Cc2ccc(O)c(OC)c2)ccc1O
- scaled lipid accumulation score [3]: 0.022

SMILES: NC[C@@H]1O[C@H](C23CC4CC(CC(C4)C2)C3)Cc2c1ccc(O)c2O
- scaled lipid accumulation score [3]: 0.438

SMILES: NC[C@@H]1O[C@H](c2ccccc2)Cc2c1ccc(O)c2O
- scaled lipid accumulation score [3]: ≤ 0

SMILES: NC[C@H]1c(c2C[C@@H]([C@]3(C4)CC(CC45)CC(C5)C3)O1)ccc(O)c2O.Cl
- scaled lipid accumulation score [3]: 1.19 (active)

SMILES: COc1ccc(C2CC(=O)c3c(O)cc(OC4OC(COC5OC(C)C(O)C(O)C5O)C(O)C(O)C4O)cc3O2)cc1OC (stereo unspecified) [Methyl-Hesperidin]
- scaled lipid accumulation score [1]: ≤ 0
- scaled lipid accumulation score [3]: ≤ 0

SMILES: CCCCC/C=C\C/C=C\C/C=C\C/C=C\CCCC(=O)OC(COCCCCCCCCCCCCCCCC)COP(=O)([O-])OCC[N+](C)(C)C (stereo unspecified) [Arachidonoyl PAF C-16]
- scaled lipid accumulation score [2]: ≤ 0

SMILES: CC1CCN(CCCC(=O)c2ccc(F)cc2)CC1 [Melperone hydrochloride]
- scaled lipid accumulation score [3]: 0.058

SMILES: O=C(c1ccc(F)cc1)C1CCN(CCCCc2ccccc2)CC1 [4-(4-Fluorobenzoyl)-1-(4-phenylbutyl)-piperidine oxalate]
- scaled lipid accumulation score [3]: 0.378

SMILES: Cl.O[Si](CCCN1CCCCC1)(c1ccc(F)cc1)C1CCCCC1 (stereo unspecified) [Hexahydro-sila-difenidol hydrochloride, p-fluoro analog]
- scaled lipid accumulation score [3]: 0.956 (active)

SMILES: CC1CCN(CCCC(=O)c2ccc(F)cc2)CC1 [Metylperon]
- scaled lipid accumulation score [3]: ≤ 0

SMILES: CC1CCN(CCCC(=O)c2ccc(F)cc2)CC1
- scaled lipid accumulation score [3]: ≤ 0

SMILES: C[C@H]1[C@H](C)CC[C@]2(C(=O)O)CC[C@]3(C)C(=CC[C@@H]4[C@@]5(C)CC[C@H](O)C(C)(C)[C@@H]5CC[C@]43C)[C@H]12 [Ursolic acid]
- scaled lipid accumulation score: 0.053

SMILES: C[C@H]1[C@H](C)CC[C@]2(C(=O)O)CC[C@]3(C)C(=CC[C@@H]4[C@@]5(C)CC[C@H](O)C(C)(C)[C@@H]5CC[C@]43C)[C@H]12 [Ursolic Acid]
- scaled lipid accumulation score [1]: 0.013
- scaled lipid accumulation score [3]: ≤ 0

SMILES: O=C1CC2(CCCC2)CC(=O)N1CCNCC1COc2ccccc2O1 (stereo unspecified)
- scaled lipid accumulation score [3]: ≤ 0 and 0.017

SMILES: CCCCC1C(=O)CCC2C(CC=CCCCC(=O)O)C(=O)CC12 (stereo unspecified) [Bicyclo Prostaglandin E2]
- scaled lipid accumulation score [2]: ≤ 0

SMILES: C=C(NC(=O)C(=C)NC(=O)c1csc(C2=N[C@@H]3c4csc(n4)[C@H]4NC(=O)c5csc(n5)[C@H]([C@](C)(O)[C@@H](C)O)NC(=O)[C@H]5CSC(=N5)/C(=C/C)NC(=O)[C@H]([C@@H](C)O)NC(=O)c5csc(n5)[C@]3(CC2)NC(=O)[C@H](C)NC(=O)C(=C)NC(=O)[C@H](C)NC(=O)[C@H]([C@@H](C)CC)N[C@@H]2C=Cc3c([C@H](C)O)cc(nc3[C@H]2O)C(=O)O[C@@H]4C)n1)C(N)=O [Thiostrepton]
- scaled lipid accumulation score: 1.19 (active)

SMILES: COP(=O)(OC)OC(c1ccc(Cl)cc1)P(=O)(OC)OC (stereo unspecified)
- scaled lipid accumulation score [3]: ≤ -0.001

SMILES: COc1cc(C[C@H]2COC(=O)[C@@H]2Cc2ccc(O)c(OC)c2)ccc1O [Matairesinol]
- scaled lipid accumulation score [2]: ≤ 0

SMILES: CC1(C)CC(=O)c2c(ccc(C(=O)CC(N)CO)c2N)O1 (stereo unspecified)
- scaled lipid accumulation score [3]: 1.03 (active)

SMILES: CO/N=C(\C(=O)N[C@@H]1C(=O)N2C(C(=O)O)=C(CSc3nc(=O)c(O)nn3C)CS[C@H]12)c1csc(N)n1 [Ceftriaxone sodium]
- scaled lipid accumulation score [3]: ≤ 0

SMILES: CO/N=C(\C(=O)N[C@@H]1C(=O)N2C(C(=O)O)=C(CSc3nc(=O)c(O)nn3C)CS[C@H]12)c1csc(N)n1 [Ceftriaxone sodium trihydrate]
- scaled lipid accumulation score (library stock concentration: 3.1 mM): ≤ 0
- scaled lipid accumulation score [3]: ≤ -0.027 and 0.254

SMILES: N#Cc1c(-c2ccccc2)no[n+]1[O-] [Furoxan]
- scaled lipid accumulation score (library stock concentration: 26.7 mM): 1 (active)

SMILES: CCCCCC[C@@H]([C@@H](C)O)n1cnc2c(N)ncnc21 (racemic)
- scaled lipid accumulation score (library stock concentration: 18 mM): 0.052

SMILES: CC1(C)CCC(CN2CCN(c3ccc(C(=O)NS(=O)(=O)c4ccc(NCC5CCOCC5)c([N+](=O)[O-])c4)c(Oc4cnc5[nH]ccc5c4)c3)CC2)=C(c2ccc(Cl)cc2)C1
- scaled lipid accumulation score [1]: ≤ -0.009
- scaled lipid accumulation score [3]: ≤ 0

SMILES: O=S(c1ccccc1)c1ccc2nnnn2n1 (stereo unspecified)
- scaled lipid accumulation score [3]: 1.3 (active)

SMILES: O=C1c2ccccc2-c2nc3nnnn3nc21 [PDK1/Akt/Flt Dual Pathway Inhibitor]
- scaled lipid accumulation score [1]: 0.462

SMILES: COC(=O)C1=CO[C@@H](O)[C@@H]2C(CO)=CC[C@H]12 [Genipin]
- scaled lipid accumulation score [1]: ≤ 0
- scaled lipid accumulation score [3]: 0.019 and ≤ -0.028

SMILES: CC(C)(C)C(=O)Oc1ccc(S(=O)(=O)Nc2ccccc2C(=O)NCC(=O)O)cc1 [Sivelestat sodium salt hydrate]
- scaled lipid accumulation score [3]: ≤ -0.055

SMILES: O=C(NOCC1CC1)c1cc(Br)c(F)c(F)c1Nc1ccc(I)cc1Cl
- scaled lipid accumulation score [3]: ≤ 0

SMILES: NC(=O)C(c1ccccc1)(c1ccccc1)[C@@H]1CCN(CCc2ccc3c(c2)CCO3)C1
- scaled lipid accumulation score [3]: 0.413

SMILES: Br.NC(=O)C(c1ccccc1)(c1ccccc1)[C@@H]1CCN(CCc2ccc3c(c2)CCO3)C1 [Darifenacin HBr]
- scaled lipid accumulation score [3]: 1.03 (active)

SMILES: Br.NC(=O)C(c1ccccc1)(c1ccccc1)[C@@H]1CCN(CCc2ccc3c(c2)CCO3)C1
- scaled lipid accumulation score [3]: 0.88 (active)

SMILES: OC(CCN1CCCC1)(c1ccccc1)C1CCCCC1 (stereo unspecified) [Procyclidine hydrochloride]
- scaled lipid accumulation score: 0.092
- scaled lipid accumulation score (library stock concentration: 6.2 mM): 0.569
- scaled lipid accumulation score [3]: 0.484

SMILES: c1ccc(C(O[C@@H]2CCCN(CCc3ccc4c(c3)OCO4)C2)c2ccccc2)cc1 [Zamifenacin fumarate]
- scaled lipid accumulation score [3]: 0.194

SMILES: CC(C)(C(=O)O)c1ccc(C(O)CCCN2CCC(C(O)(c3ccccc3)c3ccccc3)CC2)cc1 (stereo unspecified) [Fexofenadine HCl]
- scaled lipid accumulation score: ≤ 0
- scaled lipid accumulation score [1]: ≤ 0
- scaled lipid accumulation score [3]: 0.057

SMILES: CC(C)(C(=O)O)c1ccc(C(O)CCCN2CCC(C(O)(c3ccccc3)c3ccccc3)CC2)cc1 (stereo unspecified) [Fexofenadine hydrochloride]
- scaled lipid accumulation score [3]: ≤ -0.07 and 0.008

SMILES: CC(C)(C(=O)O)c1ccc(C(O)CCCN2CCC(C(O)(c3ccccc3)c3ccccc3)CC2)cc1 (stereo unspecified)
- scaled lipid accumulation score [3]: ≤ 0

SMILES: NC(=O)C(c1ccccc1)(c1ccccc1)[C@@H]1CCN(CCc2ccc3c(c2)CCO3)C1 [Darifenacin HBr]
- scaled lipid accumulation score [1]: ≤ 0
